Targets with a hit are over-represented here; the source holds about 7,900 in all. About 0.6% of all pairs of compound and target were hits.
Experiments:
Assay in all cases: log2 fold change, soluble protein after heating vs DMSO (PISA); higher = thermal stabilisation; K562 cells, 10 uM, 30 min; active = over 0.2 and 3.5 SD of the protein, either way, in both replicates (recomputed)
[1] = compound: Cc1ccc(NC(=O)c2ccc(CN3CC[C@H](N(C)C)C3)c(C(F)(F)F)c2)cc1Nc1nccc(-c2cncnc2)n1 [bafetinib]
How it was run: (§1)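 K562 cells (2×10^6 cells/mL) were treated with 10 μM compound for 30 min, and aliquots were heated for 3 min over 48°C-58°C. Pooled aliquots were extracted in PBS with 0.5% NP-40 at 4°C, and the supernatant after 21,000xg for 90 min was measured by TMTpro 16plex LC-MS/MS with channel sums equalised. Reported thermal stability, relative to control samples and from duplicates, is a log2 fold change.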

[2] = compound: Cc1cn(-c2cc(NC(=O)c3ccc(C)c(Nc4nccc(-c5cccnc5)n4)c3)cc(C(F)(F)F)c2)cn1 [nilotinib]
How it was run: as §1

[3] = compound: Cc1nc(Nc2n[nH]c3c2CN(C(=O)N[C@H](CN(C)C)c2ccccc2)C3(C)C)c2sccc2n1
How it was run: as §1

[4] = compound: Cc1ncc(-c2ccnc(Nc3ccc(S(C)(=O)=O)cc3)n2)n1C(C)C
How it was run: as §1

[5] = compound: Cn1cc(-c2ccc3nnc(C(F)(F)c4ccc5ncccc5c4)n3n2)cn1
How it was run: as §1

[6] = compound: FC(F)(F)c1ccc(/C=C/c2nc(COc3ccc(CCCCn4ccnn4)cc3)co2)cc1 [mubritinib]
How it was run: as §1

[7] = compound: Cc1cccc(CC(=O)N2CCc3c2ccc(-c2cn(C)c4ncnc(N)c24)c3F)n1
How it was run: as §1

[8] = compound: Cc1nc(Nc2ncc(C(=O)Nc3c(C)cccc3Cl)s2)cc(N2CCN(CCO)CC2)n1 [dasatinib]
How it was run: as §1

[9] = compound: Cn1cncc1[C@@](N)(c1ccc(Cl)cc1)c1ccc2c(c1)c(-c1cccc(Cl)c1)cc(=O)n2C [tipifarnib]
How it was run: as §1

[10] = compound: Cn1cc(-c2ccc3c(c2)CCN3C(=O)Cc2cccc(C(F)(F)F)c2)c2c(N)ncnc21
How it was run: as §1

Measured: log2 fold change

NA (UniProt J3KR12)
inactive: [1] 0.338 | [2] 0.208 | [3] -0.221 | [4] -0.196 | [5] -0.112 | [6] 0.16

NUDT7 (UniProt P0C024)
inactive: [1] 0.418 | [7] -0.122 | [2] 0.093 | [3] 0.006 | [4] -0.03 | [5] 0.027

MSANTD2 (UniProt Q6P1R3)
inactive: [8] -0.042

MORC2 (UniProt Q9Y6X9)
Sequence of UniProt Q9Y6X9 (Q9Y6X9 whole entry, looked up): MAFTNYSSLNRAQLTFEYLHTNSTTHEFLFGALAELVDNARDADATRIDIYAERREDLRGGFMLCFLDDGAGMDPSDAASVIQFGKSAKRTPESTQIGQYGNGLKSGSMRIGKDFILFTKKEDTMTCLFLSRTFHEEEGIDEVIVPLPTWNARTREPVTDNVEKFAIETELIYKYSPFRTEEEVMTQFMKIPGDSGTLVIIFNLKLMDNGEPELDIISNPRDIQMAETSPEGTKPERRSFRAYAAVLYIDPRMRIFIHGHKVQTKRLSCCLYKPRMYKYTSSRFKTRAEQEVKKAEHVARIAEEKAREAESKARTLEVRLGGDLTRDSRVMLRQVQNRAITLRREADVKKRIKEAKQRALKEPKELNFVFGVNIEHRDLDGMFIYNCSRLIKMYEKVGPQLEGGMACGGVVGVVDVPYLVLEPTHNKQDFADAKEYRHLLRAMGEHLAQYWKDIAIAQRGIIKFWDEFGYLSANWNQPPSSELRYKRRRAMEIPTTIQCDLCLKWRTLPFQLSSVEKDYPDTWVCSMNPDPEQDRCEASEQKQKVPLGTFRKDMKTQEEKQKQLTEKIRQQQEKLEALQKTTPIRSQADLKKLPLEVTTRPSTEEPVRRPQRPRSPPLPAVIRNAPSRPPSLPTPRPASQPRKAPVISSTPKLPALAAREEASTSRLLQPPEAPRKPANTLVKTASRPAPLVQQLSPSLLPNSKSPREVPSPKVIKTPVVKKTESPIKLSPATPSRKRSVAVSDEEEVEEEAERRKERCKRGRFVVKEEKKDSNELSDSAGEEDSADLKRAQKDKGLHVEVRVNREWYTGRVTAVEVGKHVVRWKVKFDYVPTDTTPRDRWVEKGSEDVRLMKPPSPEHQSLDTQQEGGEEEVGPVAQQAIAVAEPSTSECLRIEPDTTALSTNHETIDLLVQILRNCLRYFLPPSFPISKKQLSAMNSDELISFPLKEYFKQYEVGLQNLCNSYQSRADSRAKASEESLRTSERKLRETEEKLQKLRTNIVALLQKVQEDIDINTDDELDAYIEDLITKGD
inactive: [1] -0.036 | [9] 0.018 | [6] 0.126

NRGN (UniProt Q92686)
Sequence of UniProt Q92686 (Q92686 whole entry, looked up): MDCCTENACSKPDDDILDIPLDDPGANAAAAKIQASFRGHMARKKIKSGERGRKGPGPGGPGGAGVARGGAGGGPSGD
inactive: [1] -0.199 | [7] -0.581 | [2] 0.004 | [3] -0.199 | [4] -0.088 | [5] 0.074 | [9] -0.055

NME7 (UniProt Q9Y5B8)
inactive: [1] -0.14 | [7] 0.071 | [8] -0.245 | [10] -0.044 | [5] 0.009 | [9] -0.001 | [6] -0.279

NEU3 isoform 2 (UniProt Q9UQ49)
inactive: [9] 0.044

NA (UniProt B2RBV5)
Sequence of UniProt B2RBV5 (B2RBV5 whole entry, looked up): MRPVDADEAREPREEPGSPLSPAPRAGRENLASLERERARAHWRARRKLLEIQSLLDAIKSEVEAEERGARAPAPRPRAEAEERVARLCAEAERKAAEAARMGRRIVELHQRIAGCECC
active: [3] 0.828
inactive: [1] -0.005 | [7] -0.084 | [2] -0.433 | [4] -0.195 | [9] 0.075 | [6] 0.04

OSBPL2 (UniProt Q9H1P3)
inactive: [10] 0.37 | [9] -0.009 | [6] 0.465

NAT14 (UniProt Q8WUY8)
Sequence of UniProt Q8WUY8 (Q8WUY8 whole entry, looked up): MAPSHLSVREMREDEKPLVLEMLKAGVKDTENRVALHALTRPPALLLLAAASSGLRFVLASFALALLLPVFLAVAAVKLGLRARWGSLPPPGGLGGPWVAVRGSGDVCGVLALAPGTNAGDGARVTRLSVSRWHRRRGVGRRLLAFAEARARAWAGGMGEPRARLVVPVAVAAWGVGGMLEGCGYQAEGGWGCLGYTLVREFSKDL
inactive: [1] -0.071 | [2] 0.003 | [3] -0.052 | [8] -0.066 | [4] 0 | [10] -0.06 | [5] -0.209 | [9] 0.054 | [6] 0.118

NCK1 (UniProt P16333)
inactive: [1] 0.062 | [2] -0.069 | [3] -0.421 | [8] -0.138 | [4] 0.046 | [10] -0.086 | [5] -0.044 | [9] 0.008 | [6] -0.058

MXRA7 isoform 3 (UniProt P84157)
inactive: [5] -0.078 | [9] 0.011

MLST8 (UniProt Q9BVC4)
inactive: [1] 0.005 | [2] -0.125 | [3] 0.085 | [8] -0.152 | [4] -0.059 | [10] 0.028 | [9] -0.109 | [6] 0.1

PAFAH2 (UniProt Q99487)
active: [9] 0.611
inactive: [1] -0.083 | [8] -0.146 | [10] 0.079 | [5] 0.029

OVCA2 (UniProt Q8WZ82)
inactive: [1] 0.171 | [7] 0.039 | [2] 0.026 | [3] -0.326 | [4] -0.163 | [5] -0.003 | [9] -0.059 | [6] -0.231

MLH1 (UniProt P40692)
Sequence of UniProt P40692 (P40692 whole entry, looked up): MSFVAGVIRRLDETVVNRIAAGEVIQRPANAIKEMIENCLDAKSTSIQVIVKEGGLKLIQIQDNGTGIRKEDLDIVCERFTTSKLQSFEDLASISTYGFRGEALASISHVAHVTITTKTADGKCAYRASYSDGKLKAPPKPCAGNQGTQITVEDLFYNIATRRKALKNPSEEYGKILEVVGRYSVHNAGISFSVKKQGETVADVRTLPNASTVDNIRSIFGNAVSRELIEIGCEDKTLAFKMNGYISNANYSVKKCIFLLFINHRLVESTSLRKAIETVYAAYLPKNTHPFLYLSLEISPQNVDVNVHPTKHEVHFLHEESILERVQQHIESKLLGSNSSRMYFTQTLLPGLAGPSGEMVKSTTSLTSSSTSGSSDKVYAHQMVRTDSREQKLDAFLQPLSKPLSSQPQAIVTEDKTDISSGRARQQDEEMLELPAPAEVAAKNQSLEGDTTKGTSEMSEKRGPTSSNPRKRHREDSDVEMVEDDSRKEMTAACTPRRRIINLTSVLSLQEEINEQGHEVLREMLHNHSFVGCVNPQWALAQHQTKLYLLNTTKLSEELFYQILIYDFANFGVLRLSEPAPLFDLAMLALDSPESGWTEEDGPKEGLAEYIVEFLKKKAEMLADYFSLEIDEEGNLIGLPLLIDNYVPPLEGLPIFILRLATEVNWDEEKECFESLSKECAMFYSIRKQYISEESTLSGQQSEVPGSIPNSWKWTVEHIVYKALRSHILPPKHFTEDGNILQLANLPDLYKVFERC
inactive: [1] -0.063 | [7] 0.035 | [8] -0.212 | [10] 0.005 | [9] 0.047 | [6] -0.073

NA isoform 3 (UniProt Q4G0T1)
Sequence of UniProt Q4G0T1 (Q4G0T1 whole entry, looked up): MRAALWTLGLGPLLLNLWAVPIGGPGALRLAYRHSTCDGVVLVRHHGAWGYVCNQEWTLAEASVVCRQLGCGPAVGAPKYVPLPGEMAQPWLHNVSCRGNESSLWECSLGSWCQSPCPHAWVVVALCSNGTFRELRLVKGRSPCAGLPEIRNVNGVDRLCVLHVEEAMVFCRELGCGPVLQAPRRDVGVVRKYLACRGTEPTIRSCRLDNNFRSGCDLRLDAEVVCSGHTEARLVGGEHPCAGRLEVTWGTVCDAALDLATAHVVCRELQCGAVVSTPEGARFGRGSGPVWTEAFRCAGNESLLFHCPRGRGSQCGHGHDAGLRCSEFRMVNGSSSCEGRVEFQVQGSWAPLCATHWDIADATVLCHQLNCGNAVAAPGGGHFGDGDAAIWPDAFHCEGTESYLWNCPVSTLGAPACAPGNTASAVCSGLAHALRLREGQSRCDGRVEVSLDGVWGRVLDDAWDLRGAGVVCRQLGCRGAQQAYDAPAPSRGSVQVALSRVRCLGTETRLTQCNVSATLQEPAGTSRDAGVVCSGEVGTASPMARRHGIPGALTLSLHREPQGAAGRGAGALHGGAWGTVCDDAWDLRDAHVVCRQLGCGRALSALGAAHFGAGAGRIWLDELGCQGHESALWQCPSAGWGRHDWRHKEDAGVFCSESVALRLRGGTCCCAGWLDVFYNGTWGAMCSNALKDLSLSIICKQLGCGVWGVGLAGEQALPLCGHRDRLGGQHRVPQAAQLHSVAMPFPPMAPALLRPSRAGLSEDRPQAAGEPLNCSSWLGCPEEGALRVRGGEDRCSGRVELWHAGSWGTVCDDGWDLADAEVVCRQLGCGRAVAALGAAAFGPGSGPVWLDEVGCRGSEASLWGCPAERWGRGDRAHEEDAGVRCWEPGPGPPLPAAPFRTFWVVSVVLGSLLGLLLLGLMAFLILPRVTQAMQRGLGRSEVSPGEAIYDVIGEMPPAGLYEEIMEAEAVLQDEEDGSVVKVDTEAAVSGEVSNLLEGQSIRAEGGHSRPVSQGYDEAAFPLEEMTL
inactive: [1] -0.198 | [2] -0.021 | [3] -0.009 | [8] -0.093 | [4] 0.01 | [10] -0.065 | [5] 0.059 | [9] -0.066 | [6] -0.066

NUDT6 (UniProt P53370)
Sequence of UniProt P53370 (P53370 whole entry, looked up): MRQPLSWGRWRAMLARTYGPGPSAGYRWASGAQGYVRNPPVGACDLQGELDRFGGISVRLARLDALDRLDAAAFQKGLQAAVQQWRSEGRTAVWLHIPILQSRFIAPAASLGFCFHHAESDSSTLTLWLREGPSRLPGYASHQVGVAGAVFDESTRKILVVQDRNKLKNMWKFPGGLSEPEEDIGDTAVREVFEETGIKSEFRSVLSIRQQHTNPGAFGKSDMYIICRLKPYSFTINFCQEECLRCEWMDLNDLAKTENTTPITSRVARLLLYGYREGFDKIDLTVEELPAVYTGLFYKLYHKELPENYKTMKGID
inactive: [2] -0.1 | [3] 0.083 | [8] -0.005 | [4] 0.08 | [10] 0.426 | [5] 0.05 | [9] -0.022 | [6] -0.049

MYSM1 (UniProt Q5VVJ2)
inactive: [1] -0.138 | [5] 0.18

NEK3 (UniProt P51956)
Sequence of UniProt P51956 (P51956 whole entry, looked up): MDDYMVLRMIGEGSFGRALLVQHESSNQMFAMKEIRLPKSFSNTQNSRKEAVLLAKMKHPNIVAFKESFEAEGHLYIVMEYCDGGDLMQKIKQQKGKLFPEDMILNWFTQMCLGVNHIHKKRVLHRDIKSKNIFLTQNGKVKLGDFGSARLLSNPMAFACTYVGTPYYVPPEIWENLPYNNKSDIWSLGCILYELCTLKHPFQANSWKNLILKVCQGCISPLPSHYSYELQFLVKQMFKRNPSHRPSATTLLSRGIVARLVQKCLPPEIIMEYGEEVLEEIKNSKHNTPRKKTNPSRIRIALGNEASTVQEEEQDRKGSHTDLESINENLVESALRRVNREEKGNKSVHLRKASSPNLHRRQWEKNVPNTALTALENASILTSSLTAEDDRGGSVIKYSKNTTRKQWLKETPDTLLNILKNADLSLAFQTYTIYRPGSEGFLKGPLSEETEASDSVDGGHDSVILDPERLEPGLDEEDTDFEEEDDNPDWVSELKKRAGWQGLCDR
inactive: [7] -0.246 | [2] -0.026 | [3] -0.173 | [8] -0.055 | [4] -0.037 | [10] 0.101 | [5] -0.002 | [9] -0.088 | [6] -0.076

MRPS21 (UniProt P82921)
inactive: [1] 0.382 | [2] -0.347 | [3] 0.137 | [8] -0.284 | [4] -0.002 | [10] 0.036 | [5] 0.017 | [9] -0.028 | [6] 0.277

MRM2 (UniProt Q9UI43)
Sequence of UniProt Q9UI43 (Q9UI43 whole entry, looked up): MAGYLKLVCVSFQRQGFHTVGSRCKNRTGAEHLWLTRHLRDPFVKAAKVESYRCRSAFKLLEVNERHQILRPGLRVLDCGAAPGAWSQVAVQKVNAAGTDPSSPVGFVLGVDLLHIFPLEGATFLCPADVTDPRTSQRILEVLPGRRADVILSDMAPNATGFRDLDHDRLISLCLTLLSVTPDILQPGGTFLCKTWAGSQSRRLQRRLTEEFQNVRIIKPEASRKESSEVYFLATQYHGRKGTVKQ
inactive: [2] -0.069 | [3] -0.049 | [8] -0.381 | [4] 0.043 | [10] 0.164 | [9] -0.011

OXR1 isoform 2 (UniProt Q8N573)
inactive: [7] -0.009 | [2] -0.028 | [3] -0.002 | [8] 0 | [4] -0.094 | [10] 0.15 | [5] 0.099 | [9] -0.019

NASP isoform 2 (UniProt P49321)
inactive: [6] -0.347

MPHOSPH8 isoform 2 (UniProt Q99549)
inactive: [8] -0.025 | [10] -0.019 | [5] -0.116 | [9] 0.01 | [6] 0.031

NA, A0A1W2PSA9
inactive: [7] 0.022 | [8] 0.289 | [10] 0.218 | [5] -0.118

NKTR (UniProt P30414)
inactive: [1] 1.06 | [9] 0.163 | [6] 0.167

NOLC1 isoform 3 (UniProt Q14978)
inactive: [10] -0.015

NCOA5 (UniProt Q9HCD5)
inactive: [7] -0.04 | [2] -0.428 | [8] -0.043 | [4] 0.218 | [5] -0.203 | [9] 0.164
active: [3] -0.92

NOS1AP (UniProt O75052)
Sequence of UniProt O75052 (O75052 whole entry, looked up): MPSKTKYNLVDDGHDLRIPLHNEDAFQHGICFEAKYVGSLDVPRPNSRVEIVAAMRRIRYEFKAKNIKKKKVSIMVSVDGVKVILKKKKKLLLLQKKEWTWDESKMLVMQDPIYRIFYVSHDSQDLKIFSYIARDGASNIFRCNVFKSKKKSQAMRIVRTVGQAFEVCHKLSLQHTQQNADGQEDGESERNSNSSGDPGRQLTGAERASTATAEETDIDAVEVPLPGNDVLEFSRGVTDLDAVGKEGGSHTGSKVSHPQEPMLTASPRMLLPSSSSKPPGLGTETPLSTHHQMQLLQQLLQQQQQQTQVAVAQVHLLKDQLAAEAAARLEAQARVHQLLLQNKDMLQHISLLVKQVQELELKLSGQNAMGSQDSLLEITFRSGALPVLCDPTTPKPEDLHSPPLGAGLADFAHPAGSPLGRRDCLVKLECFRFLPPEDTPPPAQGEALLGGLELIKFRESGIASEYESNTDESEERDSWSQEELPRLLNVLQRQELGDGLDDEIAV
inactive: [1] -0.052 | [10] 0.067 | [5] -0.179 | [9] -0.037 | [6] 0.165

MT-ND1 (UniProt P03886)
inactive: [1] -0.199 | [2] 0.102 | [3] -0.079 | [8] -0.149 | [4] -0.061 | [10] 0.066 | [5] -0.036 | [6] 0.114
active: [9] 0.633

NIPSNAP2 (UniProt C9J7B1)
inactive: [1] -0.045 | [6] 0.173

OAF (UniProt Q86UD1)
inactive: [5] 0.199 | [6] -0.104

Reference: the supplement of paper PMC10849652
